Sampled rows, rich in hits. Any-hit rate of the full collection: about 8%.
SARS PLpro yeast – inhibitors of SARS-CoV papain-like protease in yeast | Potency, µM (highest dose often 32.9 µM), most hits filed as activators | S. cerevisiae expressing SARS-CoV PLpro, growth rescue | 330,000 tested, 0.19% active; calls by dose curve; note: nearly all actives have a fitted effect of over 55% in size
FMDV antiviral – antivirals against foot and mouth disease virus | FMDV antiviral cell-based qHTS | Potency, µM (series often up to 57.9 µM), actives largely listed as inhibitors | 410,000 tested, 1.2% active | AID 1159524; calls by dose curve; tested in HEK293T cells; note: read-out not given here; nearly all actives have a fitted effect of over 45% in size
HCV inh – blocks hepatitis C virus | Potency, µM (highest dose often 41.8 µM), usual class: inhibitors | 340,000 tested, 3.4% active | AID 651820 | Huh7.5.1 HCVcc-Cre infection, luciferase reporter, 44 h; active = well fitted inhibition curve with a large enough effect; inconclusive = small, poorly fitted or top-dose-only effect, or another doubt; inactive = no such curve, though single readings can be large or run the other way
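Seed cells (1,000/well) for 4 h; treat with compound and infect with HCVcc-Cre, moi about 0.5. Incubate 44 h, then detect luciferase activity.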
HCMV antiviral – human cytomegalovirus inhibition. activity change, negative = inhibition, % at 57.5 µM. 410,000 tested, 4.5% active. HFF cells, HCMV-luciferase reporter, 72 h; hits give low values; in the data active = activity change below about -60%; inconclusive = no clear call, values can overlap the other calls; inactive = above about -39%
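Screen run at 2 compound doses on HFFs infected with reporter HCMV, MOI 1 PFU/cell. Luciferase activity from cell lysates at 72 h post infection gave inhibition relative to buffer-only and Salinomycin wells.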
MARV entry inh – inhibitors of Marburg virus binding or cell entry; Marburg virus pseudotyped entry inhibition, cell reporter; Potency, µM (titrated, usually from 37.8 µM), hits mostly inhibitors; 300,000 tested, 1.8% active; AID 540276; calls by dose curve; tested in HEK293 cells
Lassa entry inh – blocks Lassa virus binding to or entry into cells. 300,000 tested, 1.2% active. Potency, µM (titrated, usually from 37.9 µM), hits mostly inhibitors. Lassa virus pseudotype entry inhibition, cell reporter; calls by dose curve; tested in HEK293 cells; note: nearly all actives have a fitted effect of over 50% in size
A number is an active result; . = inactive; ? = inconclusive; / = no result given.

SMILES	SARS PLpro yeast	FMDV antiviral	HCV inh	HCMV antiviral	MARV entry inh	Lassa entry inh
Cc1cccc(-n2c(SCC(=O)Nc3ccc(C)c(C)c3)nc3n[nH]c(C)c3c2=N)c1	/	.	/	.	/	.
CCN1C(=O)/C(=C2/C=Cc3ccccc3N2C)OC1=S	.	.	.	.	?	.
CCCCCN1C=CC(=C2C(=O)c3ccccc3C2=O)C=C1	.	2.82µM	.	-90.4	/	/
COc1ccc2cc(CN(CC3CCCO3)C(=S)Nc3ccccc3)c(=O)[nH]c2c1 (stereo not given)	.	.	?	-73	?	?
CCOc1ccc(-c2nc3c(C#N)c[nH]n3c2NC2CCCC2)cc1	/	.	/	.	.	.
COc1cccc(-c2nc(C(=O)NCCCN3CCOCC3)cc3c2[nH]c2ccccc23)c1	.	.	11µM	-74	/	/
COc1cc(OC)cc(C(=O)Nc2ccc(-n3cnnn3)c(C)c2)c1	.	/	7.1µM	.	.	.
CCOC(=O)c1ccn(-c2nc(-c3cccc(OC)c3)cc(C(F)(F)F)n2)n1	/	?	/	.	.	.
OCCN(CCO)CC(O)COc1ccc2c(c1)OCO2 (stereo not given)	.	.	.	.	?	.
CCOC(=O)c1cn(-c2ccccc2)nc1-c1cccnc1	.	.	10µM	.	?	.
CC1CCCCN1C(=O)C1CCN(c2nc(-c3ccccc3)nc3c2CCC3)CC1 (stereo not given)	.	?	3.98µM	?	/	/
COC(=O)C1=C(c2cccc(OCc3ccccc3)c2)C[C@@H]2CC[C@H]1N2C(=O)NCc1ccc(C(C)(C)C)cc1	.	.	25µM	.	/	/
Cc1cc(O)ccc1C1(c2ccc(O)cc2C)OC(=O)c2ccccc21	.	.	.	-95.9	?	.
COc1ccc(N=C2SC(CC(=O)Nc3ccc(F)cc3)C(=O)N2Cc2ccco2)cc1 (stereo not given)	.	.	.	.	.	?
COc1ccc(CN2CCCC(n3cc(C(=O)NC4CCCC4)nn3)C2)c2ccccc12 (stereo not given)	/	.	/	/	/	/
O=C(Nc1ccccc1C(F)(F)F)c1ccc(F)c(S(=O)(=O)N2CCOCC2)c1	?	/	.	.	?	.
COc1ccc(-c2sc3cc4c(cc3c2C#Cc2ccc(N)cc2)OCO4)cc1	.	.	?	.	/	/
Cc1ccc(C(=O)CC2(O)C(=O)N(Cc3ccccc3)c3ccc(Br)cc32)cc1 (stereo not given)	/	.	/	.	/	?
CCn1c(=O)c2c(nc3n2CCN3c2ccccc2)n(C)c1=O	.	.	?	-75	?	.
COc1ccc(N(C(=O)Cn2nnc3ccccc32)C2(C(=O)NC3CCCC3)CCCCC2)cc1	.	/	5.62µM	?	?	.
CCCCn1nnnc1C(C1CC1)N1C(=O)C(=O)c2ccccc21 (stereo not given)	/	/	/	.	/	/
c1ccc(CCCCc2ccncc2)cc1	/	.	.	-63	?	.
COc1ccc(NC(=O)Cn2c(=O)n(CCC(=O)NCCc3ccc(OC)c(OC)c3)c(=O)c3ccccc32)cc1Cl	/	.	/	.	.	.
N#CC1=C(N)C(C#N)(C#N)[C@H](c2c(F)cccc2F)[C@H]2CC3(CC=C12)OCCO3	.	?	.	-106.7	?	.
CCCCCCN1C(=O)CC[C@@]23C1=NC(C(=O)OC)=C(C(=O)OC)[C@@H]2N(Cc1ccccc1)c1ccccc13	/	/	/	/	.	/
SMILES	SARS PLpro yeast	FMDV antiviral	HCV inh	HCMV antiviral	MARV entry inh	Lassa entry inh
CCOC(=O)Cn1c2c(c(=N)c3ccccc31)CCC2	.	.	.	.	.	.
CCOc1ccc(-c2[nH]ncc2-c2ccc(Cl)cc2)c(O)c1	.	.	.	-85.6	/	/
Cc1ccc(OCCCCCCN2CCNCC2)cc1	/	.	?	.	14µM	.
COc1ccc2[nH]c(C)c(CCNC(=S)Nc3ccc(C)cc3)c2c1	.	.	?	-68	/	/
CC(NCc1ccc(Cl)c(Cl)c1)C(O)c1ccccc1 (stereo not given)	.	/	.	-70.8	?	.
Cc1csc(CN(C)C(=O)c2sc3ncnc(NCC4CCCO4)c3c2C)n1 (stereo not given)	/	.	/	/	/	/
COc1ccc(CCNC(=O)CCCn2c(=O)c3ccccc3n(CC(=O)Nc3ccc(C)cc3Cl)c2=O)cc1OC	/	.	/	.	.	?
